According to PubChem BioAssay AID1159580 (chemical genetic matrix, 2015):
About 2,000 (36%) of roughly 5,500 compounds were called active. Roughly 18% stayed inconclusive and do not appear here. Cut-off read from the data, not from the text of the source: active = normalized growth mostly below about 0.91 (no sharp cut-off); inconclusive = no clear call, values can overlap the other calls; inactive = mostly above about 0.92. The list shows a part of the results.

Assay: chemical genetic growth profiling, strain panel (AID 1159580);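 note: tested at 20 µM; growth read once vehicle control cultures reached saturation at 30 °C; 1 = growth at the plate median or of vehicle wells; lower values mean less growth of the strain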
Conditions: growth OD

Measured: normalized growth

CC(=O)Nc1ccccc1
inactive: S. cerevisiae deletion strains, locus YJR066W, strain TOR1, stronger effect = lower value 0.911 | S. cerevisiae deletion strains, locus YJR075W, strain HOC1, stronger effect = lower value 0.99 | S. cerevisiae deletion strains, locus YKL009W, strain mrt4, stronger effect = lower value 0.97 | S. cerevisiae deletion strains, locus YKL068W, stronger effect = lower value 0.99 | S. cerevisiae deletion strains, locus YKL085W, strain MDH1 (second series), stronger effect = lower value 0.977 | S. cerevisiae deletion strains, locus YKL085W, strain MDH1, stronger effect = lower value 0.977 | S. cerevisiae deletion strains, locus YKL160W, strain elf1, stronger effect = lower value 0.985 | S. cerevisiae deletion strains, locus YKL190W, strain CNB1, stronger effect = lower value 0.973 | S. cerevisiae deletion strains, locus YKR001C, strain vps1, stronger effect = lower value 0.98 | S. cerevisiae deletion strains, locus YKR026C, strain gcn3, stronger effect = lower value 0.927 | S. cerevisiae deletion strains, locus YKR091W, strain srl3, stronger effect = lower value 0.95 | S. cerevisiae deletion strains, locus YLL001W, strain dnm1, stronger effect = lower value 0.979 | S. cerevisiae deletion strains, locus YLL026W, stronger effect = lower value 0.972 | S. cerevisiae deletion strains, locus YLL041C, strain sdh2, stronger effect = lower value 0.985 | S. cerevisiae deletion strains, locus YLR027C, strain aat2, stronger effect = lower value 0.961 | S. cerevisiae deletion strains, locus YLR039C, strain RIC1, stronger effect = lower value 0.966 | S. cerevisiae deletion strains, locus YLR058C, strain SHM2, stronger effect = lower value 0.972 | S. cerevisiae deletion strains, locus YLR102C, strain apc9, stronger effect = lower value 0.983 | S. cerevisiae deletion strains, locus YLR113W, strain HOG1, stronger effect = lower value 0.959 | S. cerevisiae deletion strains, locus YLR221C, strain rsa3, stronger effect = lower value 0.967 | S. cerevisiae deletion strains, locus YLR258W, strain gsy2, stronger effect = lower value 0.98 | S. cerevisiae deletion strains, locus YLR262C, strain YPT6 (second series), stronger effect = lower value 0.976 | S. cerevisiae deletion strains, locus YLR262C, strain YPT6, stronger effect = lower value 0.941 | S. cerevisiae deletion strains, locus YLR268W, strain sec22, stronger effect = lower value 0.99 | S. cerevisiae deletion strains, locus YLR320W, strain mms22, stronger effect = lower value 0.964 | S. cerevisiae deletion strains, locus YLR330W, strain CHS5, stronger effect = lower value 0.996 | S. cerevisiae deletion strains, locus YLR342W, strain FKS1 (second series), stronger effect = lower value 1.07 | S. cerevisiae deletion strains, locus YLR342W, strain FKS1, stronger effect = lower value 0.954 | S. cerevisiae deletion strains, locus YLR357W, strain rsc2, stronger effect = lower value 0.967 | S. cerevisiae deletion strains, locus YLR370C, strain arc18, stronger effect = lower value 0.97 | S. cerevisiae deletion strains, locus YLR371W, strain rom2, stronger effect = lower value 0.999 | S. cerevisiae deletion strains, locus YLR384C, strain iki3, stronger effect = lower value 0.986 | S. cerevisiae deletion strains, locus YLR418C, strain cdc73, stronger effect = lower value 1 | S. cerevisiae deletion strains, locus YML016C, strain PPZ1, stronger effect = lower value 0.993 | S. cerevisiae deletion strains, locus YML032C, strain rad52, stronger effect = lower value 0.992 | S. cerevisiae deletion strains, locus YML120C, strain ndi1, stronger effect = lower value 0.967 | S. cerevisiae deletion strains, locus YML124C, strain tub3, stronger effect = lower value 0.982 | S. cerevisiae deletion strains, locus YMR058W, strain fet3, stronger effect = lower value 0.976 | S. cerevisiae deletion strains, locus YMR078C, strain ctf18, stronger effect = lower value 0.982 | S. cerevisiae deletion strains, locus YMR125W, strain sto1, stronger effect = lower value 0.944 | S. cerevisiae deletion strains, locus YMR129W, stronger effect = lower value 0.984 | S. cerevisiae deletion strains, locus YMR205C, strain PFK2, stronger effect = lower value 0.969 | S. cerevisiae deletion strains, locus YMR223W, strain ubp8, stronger effect = lower value 0.985 | S. cerevisiae deletion strains, locus YMR231W, strain pep5, stronger effect = lower value 0.986 | S. cerevisiae deletion strains, locus YMR263W, strain SAP30, stronger effect = lower value 0.981 | S. cerevisiae deletion strains, locus YMR307W, strain GAS1, stronger effect = lower value 1.07 | S. cerevisiae deletion strains, locus YNL067W, strain RPL9B, stronger effect = lower value 0.964 | S. cerevisiae deletion strains, locus YNL071W, strain lat1, stronger effect = lower value 0.976 | S. cerevisiae deletion strains, locus YNL183C, strain NPR1, stronger effect = lower value 0.915 | S. cerevisiae deletion strains, locus YNL209W, strain ssb2, stronger effect = lower value 0.975 | S. cerevisiae deletion strains, locus YNL233W, strain BNI4, stronger effect = lower value 0.978 | S. cerevisiae deletion strains, locus YNL248C, strain rpa49, stronger effect = lower value 0.969 | S. cerevisiae deletion strains, locus YNL250W, strain rad50, stronger effect = lower value 0.97 | S. cerevisiae deletion strains, locus YNL271C, strain bni1, stronger effect = lower value 0.995 | S. cerevisiae deletion strains, locus YNL298W, strain CLA4, stronger effect = lower value 0.986 | S. cerevisiae deletion strains, locus YNL307C, strain MCK1, stronger effect = lower value 0.987 | S. cerevisiae deletion strains, locus YNL322C, strain KRE1 (second series), stronger effect = lower value 0.942 | S. cerevisiae deletion strains, locus YNR049C, strain mso1, stronger effect = lower value 0.952 | S. cerevisiae deletion strains, locus YNR052C, strain pop2, stronger effect = lower value 0.996 | S. cerevisiae deletion strains, locus YOL006C, strain TOP1, stronger effect = lower value 0.928 | S. cerevisiae deletion strains, locus YOL012C, strain htz1 0.771 | S. cerevisiae deletion strains, locus YOL147C, strain pex11, stronger effect = lower value 0.982 | S. cerevisiae deletion strains, locus YOR001W, strain rrp6, stronger effect = lower value 0.979 | S. cerevisiae deletion strains, locus YOR061W, strain CKA2, stronger effect = lower value 0.959 | S. cerevisiae deletion strains, locus YOR069W, strain VPS5, stronger effect = lower value 0.994 | S. cerevisiae deletion strains, locus YOR070C, strain gyp1, stronger effect = lower value 0.972 | S. cerevisiae deletion strains, locus YOR080W, strain dia2, stronger effect = lower value 0.961 | S. cerevisiae deletion strains, locus YOR083W, strain WHI5, stronger effect = lower value 0.965 | S. cerevisiae deletion strains, locus YOR106W, strain vam3, stronger effect = lower value 0.956 | S. cerevisiae deletion strains, locus YOR136W, strain idh2, stronger effect = lower value 0.988 | S. cerevisiae deletion strains, locus YOR144C, strain elg1, stronger effect = lower value 0.987 | S. cerevisiae deletion strains, locus YOR184W, strain ser1, stronger effect = lower value 0.981 | S. cerevisiae deletion strains, locus YOR231W, strain MKK1, stronger effect = lower value 0.968 | S. cerevisiae deletion strains, locus YOR265W, strain rbl2, stronger effect = lower value 0.973 | S. cerevisiae deletion strains, locus YOR270C, strain vph1, stronger effect = lower value 0.927 | S. cerevisiae deletion strains, locus YOR290C, strain snf2, stronger effect = lower value 0.971 | S. cerevisiae deletion strains, locus YOR316C, strain cot1, stronger effect = lower value 0.978 | S. cerevisiae deletion strains, locus YPL051W, strain arl3, stronger effect = lower value 0.982 | S. cerevisiae deletion strains, locus YPL055C, strain LGE1, stronger effect = lower value 0.906 | S. cerevisiae deletion strains, locus YPL078C, strain atp4, stronger effect = lower value 0.971 | S. cerevisiae deletion strains, locus YPL106C, strain sse1, stronger effect = lower value 0.961 | S. cerevisiae deletion strains, locus YPL240C, strain hsp82, stronger effect = lower value 0.994 | S. cerevisiae deletion strains, locus YPL256C, strain CLN2, stronger effect = lower value 0.953 | S. cerevisiae deletion strains, locus YPR119W, strain clb2, stronger effect = lower value 0.986 | S. cerevisiae deletion strains, locus YPR141C, strain kar3, stronger effect = lower value 0.989 | S. cerevisiae deletion strains, locus YPR163C, strain tif3, stronger effect = lower value 0.996 | S. cerevisiae deletion strains, locus YPR167C, strain met16, stronger effect = lower value 0.994 | S. cerevisiae deletion strains, strain wtn01, stronger effect = lower value 1 | S. cerevisiae strains, strain wild type, stronger effect = lower value 0.982
